Laboratory results as given in PubChem BioAssay (EPA / NIEHS).
Activity calls are given as the source filed them. How the source made its calls: active means hit-call score of the fitted dose curve at least 0.9, where 1 is the maximum; inactive means score below 0.9.

Key:
[1] = read-out: TIMP metallopeptidase inhibitor 2 (TIMP2), TIMP2 (gene 7077); assay: BSK_KF3CT_TIMP2: BioMAP Diversity Plus: KF3CT Assay for TIMP metallopeptidase inhibitor 2 (TIMP2) Biomarker Activity (AID 2283071); settings: primary human keratinocytes with fibroblasts; actives raise or lower the signal
Summary of the method: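 Keratinocyte–fibroblast co-culture, 24 h exposure; TIMP-2 ELISA, DMSO-normalised bidirectional fit. Parallel SRB (0.1%, TCA-fixed, 560 nm) total-protein staining gauges cytotoxicity.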

[2] = read-out: Transforming growth factor beta 1 (TGFb1), TGFB1 (gene 7040); assay: BSK_KF3CT_TGFb1: BioMAP Diversity Plus: KF3CT Assay for Transforming growth factor beta 1 (TGFb1) Biomarker Activity (AID 2283072); settings: primary human keratinocytes with fibroblasts; actives raise or lower the signal
Summary of the method: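 Signal changes in either direction, relative to DMSO, define activity here. TGF-b1 is read by ELISA from a human keratinocyte-fibroblast co-culture 24 h post-dose.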

[3] = read-out: C-C motif chemokine 2 (Homo sapiens) (UniProt P13500); assay: BSK_KF3CT_MCP1: BioMAP Diversity Plus: KF3CT Assay for Monocyte Chemoattractant Protein 1 (MCP1/CCL2) Biomarker Activity (AID 2283073); settings: primary human keratinocytes with fibroblasts; actives raise or lower the signal
Summary of the method: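 Biomarker MCP-1 is measured by ELISA in primary human keratinocytes co-cultured with foreskin fibroblasts, 24 h after chemical treatment; DMSO serves as the negative control and activity baseline.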

[4] = read-out: Matrix Metallopeptidase 9 (MMP9), MMP9 (gene 4318); assay: BSK_KF3CT_MMP9: BioMAP Diversity Plus: KF3CT Assay for Matrix Metallopeptidase 9 (MMP9) Biomarker Activity (AID 2283074); settings: primary human keratinocytes with fibroblasts; actives raise or lower the signal;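 on AC50: MMP9 protein level quantified by ELISA in the co-culture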
Summary of the method: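 Keratinocyte plus foreskin fibroblast human primary skin co-culture was dosed with chemical and MMP-9 was quantified by ELISA 24 h later. Bidirectional curve fitting used DMSO as negative control and activity baseline.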

[5] = read-out: urokinase plasminogen activator (uPA), PLAU (gene 5328); assay: BSK_KF3CT_uPA: BioMAP Diversity Plus: KF3CT Assay for urokinase plasminogen activator (uPA) Biomarker Activity (AID 2283075); settings: primary human keratinocytes with fibroblasts; actives raise or lower the signal
Summary of the method: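 Human keratinocyte plus foreskin fibroblast primary co-culture exposed to chemical for 24 h. uPA levels were quantified by ELISA, and activity was fitted bidirectionally against a DMSO negative-control baseline.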

[6] = read-out: CD40, CD40 (gene 958); assay: BSK_LPS_CD40: BioMAP Diversity Plus: LPS Assay for CD40 Biomarker Activity (AID 2283076); settings: primary human HUVEC with PBMC; actives raise or lower the signal
Summary of the method: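 Using a multiplexed primary human co-culture (umbilical vein endothelium plus PBMC), CD40 was read by ELISA 24 h after dosing, with cytotoxicity tracked by sulforhodamine B staining of parallel cultures and activity fitted bidirectionally versus DMSO.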

[7] = read-out: E-selectin (Homo sapiens) (UniProt P16581); assay: BSK_LPS_Eselectin: BioMAP Diversity Plus: LPS Assay for Eselectin Biomarker Activity (AID 2283077); settings: primary human HUVEC with PBMC; actives raise or lower the signal
Summary of the method: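 Dose chemical onto LPS-driven HUVEC/PBMC co-culture; after 24 h, run ELISA for E-selectin; fit up- and down-going responses relative to DMSO control.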

[8] = read-out: Interleukin-1 alpha (IL1a), IL1A (gene 3552); assay: BSK_LPS_IL1a: BioMAP Diversity Plus: LPS Assay for Interleukin-1 alpha (IL1a) Biomarker Activity (AID 2283080); settings: primary human HUVEC with PBMC; actives raise or lower the signal
Summary of the method: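 Primary human HUVEC and PBMC co-culture stimulated with LPS is dosed and harvested at 24 h. Both increases and decreases in ELISA-measured IL-1a are scored relative to DMSO.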

[9] = read-out: Monocyte Chemoattractant Protein-1 (MCP1), CCL2 (gene 6347); assay: BSK_LPS_MCP1: BioMAP Diversity Plus: LPS Assay for Monocyte Chemoattractant Protein-1 (MCP1) Biomarker Activity (AID 2283081); settings: primary human HUVEC with PBMC; actives raise or lower the signal;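 on AC50: secreted MCP-1 protein quantified by ELISA in culture supernatant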
Summary of the method: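 Values derive from bidirectional fitting against DMSO of ELISA-measured MCP-1 in a human primary endothelial and mononuclear cell co-culture, 24 h after chemical addition under LPS activation.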

[10] = BSK_LPS_PGE2: BioMAP Diversity Plus: LPS Assay for Prostaglandin E2 (PGE2) Biomarker Activity (AID 2283082); settings: primary human HUVEC with PBMC; actives raise or lower the signal;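 further: secreted prostaglandin E2 measured by ELISA in LPS-stimulated co-culture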
Summary of the method: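 Endpoint derived from bidirectional curve fitting versus DMSO of ELISA-measured PGE2 in LPS-stimulated human primary vascular co-culture (HUVEC with PBMC) harvested at 24 h.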

[11] = read-out: Macrophage colony-stimulating factor (MCSF), CSF1 (gene 1435); assay: BSK_LPS_MCSF: BioMAP Diversity Plus: LPS Assay for Macrophage colony-stimulating factor (MCSF) Biomarker Activity (AID 2283083); settings: primary human HUVEC with PBMC; actives raise or lower the signal
Summary of the method: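 Bidirectional fit versus DMSO of ELISA-measured M-CSF in co-cultured human umbilical vein endothelial cells and PBMC, sampled 24 h after dosing.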

[12] = read-out: Tissue Factor, F3 (gene 2152); assay: BSK_LPS_TissueFactor: BioMAP Diversity Plus: LPS Assay for Tissue Factor Biomarker Activity (AID 2283084); settings: primary human HUVEC with PBMC; actives raise or lower the signal
Summary of the method: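 Read-out: CD142 ELISA, 24 h. System: LPS-driven human endothelial/PBMC co-culture. Analysis: up- or down-signal fitted against DMSO.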

[13] = read-out: Tumor necrosis factor (Homo sapiens) (UniProt P01375); assay: BSK_LPS_TNFa: BioMAP Diversity Plus: LPS Assay for Tumour Necrosis Factor alpha (TNFa) Biomarker Activity (AID 2283085); settings: primary human HUVEC with PBMC; actives raise or lower the signal
Summary of the method: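 Primary human vascular co-culture of HUVEC and PBMC; TNFa ELISA 24 h after treatment, analysed as increase or decrease relative to DMSO control.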

[14] = read-out: Vascular cell adhesion molecule 1 (VCAM1), VCAM1 (gene 7412); assay: BSK_LPS_VCAM1: BioMAP Diversity Plus: LPS Assay for Vascular cell adhesion molecule 1 (VCAM1) Biomarker Activity (AID 2283086); settings: primary human HUVEC with PBMC; actives raise or lower the signal
Summary of the method: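 Primary human vascular co-culture (umbilical vein endothelium plus PBMC) stimulated with LPS received chemical; 24 h later VCAM-1 was read by ELISA. Overt cytotoxicity was assessed by sulforhodamine B staining of parallel cultures at the same time point.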

[15] = read-out: CD38, CD38 (gene 952); assay: BSK_SAg_CD38: BioMAP Diversity Plus: SAg Assay for CD38 Biomarker Activity (AID 2283087); settings: primary human HUVEC with PBMC; actives raise or lower the signal
Summary of the method: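 Fluorescence ELISA of cell-surface CD38 served as the read-out, with either increase or decrease fitted against DMSO controls. Cells were a human umbilical vein endothelium plus PBMC co-culture under SEB/TSST-1 stimulation, measured 24 h after dosing.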

[16] = read-out: CD40, CD40 (gene 958); assay: BSK_SAg_CD40: BioMAP Diversity Plus: SAg Assay for CD40 Biomarker Activity (AID 2283088); settings: primary human HUVEC with PBMC; actives raise or lower the signal
Summary of the method: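 Endpoint derived by fitting increases or decreases versus DMSO controls. CD40 is detected by fluorescence ELISA in a human vascular co-culture of endothelium and PBMC at 24 h.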

[17] = read-out: CD69, CD69 (gene 969); assay: BSK_SAg_CD69: BioMAP Diversity Plus: SAg Assay for CD69 Biomarker Activity (AID 2283089); settings: primary human HUVEC with PBMC; actives raise or lower the signal;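 on AC50: cell surface CD69 protein quantified by ELISA with fluorescence detection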
Summary of the method: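 Primary human vascular co-culture (umbilical vein endothelium with peripheral blood mononuclear cells) exposed to test chemical for 24 h. CD69 levels quantified by fluorescence ELISA; DMSO served as negative control for bidirectional fitting.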

[18] = read-out: Monocyte Chemoattractant Protein-1 (MCP1), CCL2 (gene 6347); assay: BSK_SAg_MCP1: BioMAP Diversity Plus: SAg Assay for Monocyte Chemoattractant Protein-1 (MCP1) Biomarker Activity (AID 2283090); settings: primary human HUVEC with PBMC; actives raise or lower the signal
Summary of the method: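 MCP-1 levels in the endothelial–PBMC SAg co-culture were quantified by ELISA at 24 h post-dosing; both increases and decreases versus DMSO scored. Cytotoxicity monitored by SRB total protein in parallel cultures.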

[19] = read-out: Interleukin-8 (IL8), CXCL8 (gene 3576); assay: BSK_LPS_IL8: BioMAP Diversity Plus: LPS Assay for Interleukin-8 (IL8) Biomarker Activity (AID 2283078); settings: primary human HUVEC with PBMC; actives raise or lower the signal
Summary of the method: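 In this LPS system, chemical-treated human umbilical vein endothelium/PBMC co-cultures were harvested at 24 h for IL-8 ELISA.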

[20] = BSK_LPS_SRB: Viability Assessment in the BioMAP Diversity Plus: LPS Assay (AID 2283079); settings: primary human HUVEC with PBMC;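 further: total protein by sulforhodamine B absorbance as a cytotoxicity measure; measured one day after compound addition; fitted in both directions against DMSO so loss or gain of signal counts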
Summary of the method: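 Cytotoxicity endpoint in human endothelial–PBMC co-culture: 24 h exposure, then SRB (0.1%) staining, 560 nm read.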

Measured: AC50

Tumor necrosis factor (Homo sapiens), sequence (P01375 whole entry, looked up): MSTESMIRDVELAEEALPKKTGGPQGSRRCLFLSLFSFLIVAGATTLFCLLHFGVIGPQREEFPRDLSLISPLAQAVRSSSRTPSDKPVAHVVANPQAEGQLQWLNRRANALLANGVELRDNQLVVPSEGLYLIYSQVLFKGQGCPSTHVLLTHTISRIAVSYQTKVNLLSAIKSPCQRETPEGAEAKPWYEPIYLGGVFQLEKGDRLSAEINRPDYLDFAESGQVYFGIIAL
E-selectin (Homo sapiens), sequence (P16581 whole entry, looked up): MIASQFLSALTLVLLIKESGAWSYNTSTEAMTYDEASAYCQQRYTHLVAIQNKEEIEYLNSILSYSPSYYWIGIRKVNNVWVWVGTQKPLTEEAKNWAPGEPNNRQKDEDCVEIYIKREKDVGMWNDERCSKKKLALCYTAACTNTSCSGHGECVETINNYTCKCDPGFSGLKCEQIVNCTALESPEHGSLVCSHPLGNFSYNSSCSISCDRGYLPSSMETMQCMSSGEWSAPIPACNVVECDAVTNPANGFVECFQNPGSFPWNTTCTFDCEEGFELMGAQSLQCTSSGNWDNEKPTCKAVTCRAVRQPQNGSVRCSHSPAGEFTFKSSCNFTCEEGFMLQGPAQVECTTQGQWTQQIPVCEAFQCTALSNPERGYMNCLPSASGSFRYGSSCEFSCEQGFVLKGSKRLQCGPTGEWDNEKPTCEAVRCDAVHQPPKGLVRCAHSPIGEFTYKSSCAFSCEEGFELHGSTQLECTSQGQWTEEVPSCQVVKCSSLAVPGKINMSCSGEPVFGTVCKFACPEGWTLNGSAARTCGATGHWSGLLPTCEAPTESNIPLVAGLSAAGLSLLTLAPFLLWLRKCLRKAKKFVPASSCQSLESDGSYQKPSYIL

Clc1ccc(C(c2ccc(Cl)cc2)C(Cl)Cl)cc1
active: [1] 11.2 µM | [2] 9.57 µM | [3] 10.4 µM | [4] 10.2 µM | [5] 11.6 µM | [6] 29 µM | [7] 30.3 µM | [8] 28.6 µM | [9] 35.2 µM | [10] 28.5 µM | [11] 25.6 µM | [12] 37.8 µM | [13] 31.7 µM | [14] 30.5 µM | [15] 29.3 µM | [16] 26.2 µM | [17] 29.9 µM | [18] 34.2 µM

CN(C)[C@@H]1C(=O)C(C(N)=O)=C(O)[C@@]2(O)C(=O)C3=C(O)c4c(O)cccc4[C@@](C)(O)[C@H]3C[C@@H]12
not listed: [8] | [10] | [15]
inactive: all other assays above

c1ccc2c(c1)-c1cccc3cccc-2c13
inactive: [5]

[O-][Cl+]O
inactive: [5]
